Out of some 320,000 compounds screened, about 3,100 (0.97%) were called active.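 Rule for the calls: active = mean replicate inhibition of at least 70% and a set share of replicates each scoring 70 or more; inconclusive = meets just one of the two criteria; inactive = fails both criteria.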 The list comes from a sample in which actives are over-represented; it also holds similar structures and randomly drawn compounds.
molecular target: Scavenger receptor class B member 1 (Mus musculus) (UniProt Q61009); test: mouse SR-BI DiI-HDL uptake blockers – ldlA[mSR-BI] cells, fluorescence, single point, primary screen (AID 488896); settings: ldlA[mSR-BI] CHO cells, 3 h, at 12.5 µM, hits give high values;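 note: 0% = median of neutral control wells and 100% = median of positive control wells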
Sequence (Q61009 whole entry, looked up): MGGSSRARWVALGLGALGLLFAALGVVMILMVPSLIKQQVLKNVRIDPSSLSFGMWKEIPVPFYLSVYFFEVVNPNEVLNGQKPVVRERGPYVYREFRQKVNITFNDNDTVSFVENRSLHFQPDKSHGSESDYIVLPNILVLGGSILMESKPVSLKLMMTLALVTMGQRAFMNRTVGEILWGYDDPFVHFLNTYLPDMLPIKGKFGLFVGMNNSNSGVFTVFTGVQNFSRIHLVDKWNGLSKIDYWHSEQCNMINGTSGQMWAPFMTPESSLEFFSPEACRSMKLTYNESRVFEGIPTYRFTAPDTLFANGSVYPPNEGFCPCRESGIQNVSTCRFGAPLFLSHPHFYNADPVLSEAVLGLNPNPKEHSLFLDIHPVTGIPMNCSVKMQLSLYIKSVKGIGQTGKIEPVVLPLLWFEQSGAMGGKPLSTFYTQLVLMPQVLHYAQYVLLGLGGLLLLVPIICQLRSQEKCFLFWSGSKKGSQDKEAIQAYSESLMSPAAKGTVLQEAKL

SMILES | inhibition
Cc1nc2ccc(NC(=O)c3cccc(S(=O)(=O)N4CCOCC4)c3)cc2s1 | 72.3% (active)
CCOc1cc(N2CCOCC2)c(OCC)cc1NC(=O)COc1cccc(Cl)c1 | 74.8% (active)
O=C1OC(Cc2ccccc2)C(c2ccccc2)C1=O (stereo not drawn) | -5.71% (inactive)
O=C(Nc1c(Br)cc2c(c1Br)Cc1ccccc1-2)C(F)(F)F | 23.8% (inactive)
CC(C)CN1CC(C)C(=O)N(c2ccccc2)C1=S (stereo not drawn) | -3.77% (inactive)
COc1cccc(CC(=NO)c2cccc(OC)c2)c1 | 2.96% (inactive)
COc1cccc(C(=O)Nc2ccc(N3CCN(C(=O)c4ccco4)CC3)cc2)c1 | 36.3% (inactive)
COc1ccc(OC)c(-c2csc(NC(=O)C3=NNC(=O)CC3)n2)c1 | 74.1% (active)
CC[C@]12c3[nH]c4cc(CCC(=O)N(C)C)ccc4c3CCN1C(=O)[C@@H](CC(=O)NCC13CC4CC(CC(C4)C1)C3)C[C@@H]2C(=O)N1CCN(C(=O)C2CC2)CC1 | 1.08% (inactive)
COC(=O)C(C)Sc1ccc2nnc(-c3cccc(F)c3)n2n1 (stereo not drawn) | -12.2% (inactive)
O=C(COC(=O)c1ccc(O)cc1O)NC(=O)c1ccccc1 | -38.7% (inactive)
COc1ccc(Nc2ccc3ccccc3c2)cc1 | 31.3% (inactive)
CCOc1ccc(-c2nnn(CC(=O)N3CCN(c4ccc(OC)cc4)CC3)n2)cc1OCC | 82% (active)
COc1cc(C(=O)NCC2(c3ccccc3)CCCC2)ccc1OC(C)C | 3.63% (inactive)
CC(=O)Nc1ccc(-c2csc(NC=C3C(=O)OC(C)(C)OC3=O)n2)cc1 | 4.07% (inactive)
CC1=NN(C(=O)c2ccccc2Br)C(O)(c2cccnc2)C1 (stereo not drawn) | -13.8% (inactive)
CC(C)(C)c1ccc(C(=O)NCCC(=O)NCc2ccco2)cc1 | -4.1% (inactive)
CCCCC(=O)NC(c1ccc(OC)c(OC)c1)c1ccc2cccnc2c1O (stereo not drawn) | 3.38% (inactive)
COc1ccccc1N1CCN(C(=O)c2cc3c(-c4ccc(Cl)cc4)nn(C)c3s2)CC1 | 58.4% (inactive)
CC1CCCC(NC(=O)c2cc(S(=O)(=O)N3CCCCC3)ccc2Cl)C1C (stereo not drawn) | 11.2% (inactive)
CC(C)C[C@H]1CN([C@@H](CC(C)C)CN2CCC[C@@H]2CN2C(=O)C(=O)NC[C@@H]2Cc2ccccc2)C(=O)C(=O)N1CCc1ccccc1 | 20.9% (inactive)
O=c1c2ccccc2ncn1CCc1ccncc1 | -5.47% (inactive)

SMILES | inhibition
CC(C)c1ccc(C=NNc2ccc([N+](=O)[O-])cn2)cc1 | -2.92% (inactive)
O=C(Nc1ccc(NC(=O)c2ccc3c(c2)OCO3)cc1)c1cccc(Cl)c1 | -14.8% (inactive)
Cc1ccc(C)c(N2CCN(C(=O)Cn3ncn4cccc4c3=O)CC2)c1 | 10.1% (inactive)
COc1ccc(Br)cc1C(=O)NC(=S)Nc1cc(-c2nc3ccccc3[nH]2)ccc1C | 60.8% (inactive)
COc1ccc(C(=O)Nc2ccc3nc(N4CCCCC4)cc(C)c3c2)cc1OC | 44.3% (inactive)
COc1cc(OC)cc(-c2nnc(N(C)C(=O)c3ccncc3)s2)c1 | 45% (inactive)
O=C1NCC(c2ccccc2)(c2ccccc2)C(=O)N1 | -22.9% (inactive)
O=c1oc2ccccc2c(=O)c2ccccc12 | -23.4% (inactive)
Cc1ccc(N=C2SCCCN2C(=O)c2cccc(N3C(=O)CCC3=O)c2)cc1Cl | 32.4% (inactive)
O=C(Nc1cccc(S(=O)(=O)Nc2ccc(Cl)cc2)c1)c1ccc2c(c1)OCCO2 | 70.2% (active)
COC(=O)Cc1c(-c2[nH]c3ccccc3c2CC(=O)OC)[nH]c2ccccc12 | 37.9% (inactive)
C(=N/Nc1cc(N2CCOCC2)nc(N2CCOCC2)n1)/c1ccccc1 | 76% (active)
CN(O)C(=S)c1ccccc1 | -24.5% (inactive)
Brc1ccc(-c2csc(N/N=C/c3ccc4c(c3)OCO4)n2)cc1 | 79.4% (active)
CCNCCC(=O)N1c2ccccc2Sc2ccc(NC(=O)OCC)cc21 | -8.72% (inactive)
COc1ccc(OC)c(Nc2nc(-c3ccc(O)c(O)c3)cs2)c1 | 108% (active)
O=C(O)c1ccc(S(=O)(=O)c2ccccc2)s1 | -1.03% (inactive)
CC(C)=C(NC(=O)c1ccccc1)C(=O)N/N=C(\C)c1ccccc1O | -7.68% (inactive)
COc1cccc(C(=O)Nc2ccc(N3CCCC3)cc2)c1 | 80.4% (active)
C=CCNC(=O)c1sc(SC)cc1-c1ccc(Cl)cc1 | 73.9% (active)
COc1ccc(S(=O)(=O)N2CCc3ccccc32)cc1C(=O)Nc1cc(S(C)(=O)=O)ccc1Cl | 27.5% (inactive)
COc1ccc(-c2nc3n(c2Br)CCC3)cc1 | 4.81% (inactive)

SMILES | inhibition
CCOc1cc(NC(=O)c2ccco2)c(OCC)cc1NC(=O)COc1ccccc1 | 80.9% (active)
CCCOC(=O)c1[nH]c2c(c1C)C(=O)CC(c1cccs1)C2 (stereo not drawn) | 59.1% (inactive)
O=C1c2ccccc2C(=O)C1C(=O)C1CC1 | -19.4% (inactive)
COc1cc2c(cc1OC)C(Cc1cc(OC)c(OC)cc1[N+](=O)[O-])=NCC2 | -13% (inactive)
CC(C)Cn1cnc2c(SCc3ccc(Cl)cc3)nc(N)nc21 | 7.71% (inactive)
Nc1cc2c(cc1Br)-c1ccc(F)cc1C2=O | 22.3% (inactive)
COc1ccc(/C=N/Nc2cc(N3CCOCC3)nc(C)n2)c(OC)c1 | 52.8% (inactive)
CC(C)Sc1nc(N)nc2c1ncn2C1OC(CO)C(O)C1O (stereo not drawn) | -12.5% (inactive)
NC(CSC1(c2ccccc2)c2ccccc2-c2ccccc21)C(=O)O (stereo not drawn) | -5.45% (inactive)
CN(CCc1ccccc1)C(=O)c1cccc(NC(=O)Cc2cccc(NC(=O)C3CCCN(C(=O)CCc4ccccc4)C3)c2)c1 (stereo not drawn) | 78.5% (active)
COc1cc2c(cc1CNC[C@H]1O[C@@H](n3cnc(C(N)=O)n3)[C@H](O)[C@@H]1O)OCO2 | -13.6% (inactive)
COc1ccc(Br)cc1C(=O)Nc1cccc(C)c1C | 76.2% (active)
COc1ccc(/C=C2/CCCc3ccccc3C2=O)cc1 | 12.7% (inactive)
CCC(C(=O)OCC(=O)Nc1ccccc1-c1ccccc1)c1ccccc1 (stereo not drawn) | -4.74% (inactive)
Cc1ccc(OCCNC(=O)c2cccc(S(=O)(=O)N3CCN(Cc4ccccc4)CC3)c2)cc1 | 20.6% (inactive)
Cc1ccc(NC(=O)c2ccccn2)cc1S(=O)(=O)N1CCOCC1 | -25.4% (inactive)
C=CCn1c(=O)n(C)c2c(=O)n(C)c(=O)n(C)c21 | 1.14% (inactive)
COc1cc(OC)c(C(=O)NNC(=O)c2ccc(NS(=O)(=O)c3cccs3)cc2)cc1OC | -10.6% (inactive)
O=C1NCC(Nc2ccccc2)C(=O)N1 (stereo not drawn) | -24.4% (inactive)
C#CCOCCOCCOCCNc1nc(N2CCN(C(=O)Cn3cc(CCO)nn3)CC2)nc(N2CCN(C(=O)Cn3cc(CCCN=C(N)N)nn3)CC2)n1 | -17.5% (inactive)
CCOc1cc(NC(=O)c2ccccn2)c(OCC)cc1NC(=O)c1ccc(OC)cc1 | 72.3% (active)
COCCOC(=O)c1[nH]c2c(c1C)C(=O)CC(c1ccc(OC)cc1)C2 (stereo not drawn) | 41.6% (inactive)

SMILES | inhibition
NS(=O)(=O)c1cccc(NC(=O)CSc2nc3ccccc3n2-c2ccccc2)c1 | 23.7% (inactive)
CC(=NNC(=S)N1CCCCCC1)c1ccccn1 | 22.4% (inactive)
O=C(Nc1ccccc1)Oc1cccc2cccnc12 | -13.2% (inactive)
O=C(CN1CCC(NC(=O)Nc2ccccc2)CC1)Nc1cccc([N+](=O)[O-])c1 | 30.9% (inactive)
COc1ccc(C)cc1Nc1nc(-c2c(C)[nH]c3ccccc23)cs1 | 77.1% (active)
COc1ccc(N2CCC(CNC(=S)Nc3c(C)cccc3C)C2)cc1 (stereo not drawn) | 80.7% (active)
Cc1ccc(C)c(OCC(=O)N2CCN(C(=O)c3ccco3)CC2)c1 | -10.6% (inactive)
CCn1c2ccccc2c2cc(NC(=O)COC(=O)c3ccccc3Br)ccc21 | -7.34% (inactive)
CCC(=O)Nc1sc(C(=O)Nc2ccccc2)c(C)c1C(=O)OC | 68.4% (inactive)
O=C(c1cc(-c2ccc(Cl)s2)nc2ccccc12)N1CCOCC1 | 19.5% (inactive)
CCCC(=O)Nc1ccc(Cl)c(NC(=O)c2ccc(Br)o2)c1 | 70.8% (active)
COc1ccc(/C=C2/C(=O)N(c3ccccc3)N=C2C)c(OC)c1 | 30.7% (inactive)
CCOc1cc(NC(=S)NCc2ccco2)c(OCC)cc1NC(=O)c1ccco1 | 43.4% (inactive)
CCOc1ccc(NC(=O)Nc2cc(C)ccc2OC)cc1 | 10.4% (inactive)
COc1ccccc1NC(=O)N(O)C1(C#N)CCCCC1 | 2.4% (inactive)
COc1ccc(CC(=O)Nc2nc(-c3ccc(F)c(F)c3)cs2)cc1OC | 29.1% (inactive)
CCOC(=O)c1nc(Nc2ccc(C(=O)OC)cc2)c2ccccc2n1 | 33.7% (inactive)
O=C(Nc1ccn(CCCNCc2ccc3[nH]ccc3c2)c(=O)n1)OCc1ccccc1 | 14.3% (inactive)
COc1ccc(S(=O)(=O)N2CCCCC2)cc1NC(=O)c1cc([N+](=O)[O-])ccc1N1CCOCC1 | 23.2% (inactive)
O=C(N/N=C/c1ccoc1)c1ccc(Cl)cc1Cl | -28.2% (inactive)
Oc1c(CN2CCOCC2)ccc(CN2CCOCC2)c1O | 0.438% (inactive)
Cc1cc(C)cc(NC(=O)NC2CCN(CC(=O)Nc3cccc(Cl)c3C)CC2)c1 | 74.4% (active)

Source: PubChem BioAssay AID488896 (Broad Institute, 2010)
